Assay results: publication PMC4336329 (PLoS ONE, 2015)
Screen size: about 310,000 compounds; about 14,000 (4.5%) showed an effect of 50% or more. The effect is printed as a negative number. The entries come from a sample that favours strong results as a whole.

Molecular target: human ether-à-go-go-related gene (hERG) potassium channel (human, UniProt Q12809)
Assay: primary screen, population patch clamp on CHO cells stably expressing hERG; higher = less effect of the substance
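Further: peak tail current of the secondary pulse compared with the same well before compound.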

human ether-à-go-go-related gene (hERG) potassium channel, sequence (Q12809 whole entry, looked up): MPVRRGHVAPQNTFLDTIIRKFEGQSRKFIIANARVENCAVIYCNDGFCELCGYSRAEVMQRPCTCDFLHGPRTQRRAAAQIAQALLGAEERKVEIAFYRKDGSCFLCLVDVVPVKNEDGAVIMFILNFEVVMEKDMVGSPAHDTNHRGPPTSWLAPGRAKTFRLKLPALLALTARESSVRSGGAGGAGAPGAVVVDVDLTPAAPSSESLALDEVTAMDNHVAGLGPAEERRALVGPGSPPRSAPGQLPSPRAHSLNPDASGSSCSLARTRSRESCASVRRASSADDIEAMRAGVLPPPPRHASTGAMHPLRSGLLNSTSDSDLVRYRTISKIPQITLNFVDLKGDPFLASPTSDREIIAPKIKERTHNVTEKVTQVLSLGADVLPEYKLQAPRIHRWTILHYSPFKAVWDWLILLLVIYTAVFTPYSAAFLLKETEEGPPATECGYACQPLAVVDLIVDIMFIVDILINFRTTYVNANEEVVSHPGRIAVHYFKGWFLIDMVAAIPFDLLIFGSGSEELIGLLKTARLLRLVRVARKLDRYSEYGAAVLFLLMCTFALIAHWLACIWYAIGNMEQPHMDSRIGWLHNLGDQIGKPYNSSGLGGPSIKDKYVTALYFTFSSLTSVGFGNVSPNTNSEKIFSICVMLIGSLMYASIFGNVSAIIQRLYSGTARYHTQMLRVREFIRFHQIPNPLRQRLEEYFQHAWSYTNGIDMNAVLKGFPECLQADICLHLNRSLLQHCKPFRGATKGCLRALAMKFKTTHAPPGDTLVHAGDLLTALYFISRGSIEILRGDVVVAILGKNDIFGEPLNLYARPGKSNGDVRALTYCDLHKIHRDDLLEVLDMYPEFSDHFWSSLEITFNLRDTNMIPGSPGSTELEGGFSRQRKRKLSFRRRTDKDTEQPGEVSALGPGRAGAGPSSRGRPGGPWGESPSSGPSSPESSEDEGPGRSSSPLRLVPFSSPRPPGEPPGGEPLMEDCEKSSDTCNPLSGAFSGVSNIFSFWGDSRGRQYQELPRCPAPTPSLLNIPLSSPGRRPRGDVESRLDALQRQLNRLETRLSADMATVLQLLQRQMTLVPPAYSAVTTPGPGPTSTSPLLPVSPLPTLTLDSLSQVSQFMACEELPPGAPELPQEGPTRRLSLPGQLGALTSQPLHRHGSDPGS

SMILES	hERG current change (%, negative = inhibition) at 10uM [%]
O=C(c1ccc(S(=O)(=O)N2CCOCC2)cc1)N1CCN(c2ccccn2)CC1	4.62
C/C(=N\NC(=O)Cn1cc([N+](=O)[O-])cn1)c1ccc(O)cc1	-5.56
O=C(C1=C[C@H](C2CC2)C[C@H](OCCCCO)O1)N1CCOCC1	21.2
Cc1cc(NCc2ccccn2)nc2ccccc12	-15.4
COc1ccc(-c2[nH]ncc2/C=N\NC(=O)c2ccc(C(C)(C)C)cc2)cc1OC	-9.5
CCCN1CCN(CCCNC(=O)Cn2nc(-c3ccccc3)ccc2=O)CC1	-22.2
CC(C)n1c2ccccc2c2cc([N+](=O)[O-])ccc21	16.1
COC(=O)c1c(N(S(C)(=O)=O)S(C)(=O)=O)sc2c1CCN(c1ncc(C(F)(F)F)cc1Cl)C2	13
O=C(NCCN1C(=O)S/C(=C\c2ccccc2)C1=O)C1CCN(S(=O)(=O)c2cccs2)CC1	-23.8
C=CCn1c(SCC(=O)N2CCN(C(=O)c3ccco3)CC2)nc2sc(CC)cc2c1=O	-76.3
Cc1ccsc1C(=O)C1CCCN(Cc2cnc(N(C)C)s2)C1 (centres unmarked)	-9.23
CCCC[C@@H]1CNC(=S)N1CCCC	11
COc1ccc(Nc2c3c(nc4ccccc24)CCC3)c(OC)c1	-64.7
Cc1cccc(-n2c(SCC(=O)O)nc3sc4c(c3c2=O)CCCC4)c1	16.6
CC(O/N=C/c1ccccc1OC(F)F)C(=O)Nc1cccc(S(=O)(=O)N2CCOCC2)c1 (centres unmarked)	-33.9
Cn1nc(C(=O)N2CCN(c3ccc([N+](=O)[O-])cc3)CC2)c2c1-c1ccccc1S(=O)(=O)C2	-31.4
O=C(COc1ccc(C(=O)c2ccc(F)cc2)cc1)NCc1ccc(F)cc1	4.49
COC(=O)CCC(=O)OC1(C)C(=O)C=C2C=C(C3CC3)N(C(CO)CO)C=C2C1=O (centres unmarked)	5.72
CN(C)S(=O)(=O)c1ccc(C(=O)Nc2ccccc2OC(F)(F)C(F)F)cc1	-16.6
Cc1cc(NC(=O)CSc2nc3c(sc4ccccc43)c(=O)n2CCCN2CCOCC2)n[nH]1	2
COc1cccc(NC(=O)COc2c(F)c(F)c(C(F)(F)F)c(F)c2F)c1	8.02
CN(C)CCOc1ccc2c(c1)Sc1ccccc1CC2=O.Cl	-64.8

SMILES	hERG current change (%, negative = inhibition) at 10uM [%]
CCNC(=O)NC(=O)CSc1nc2ccccc2n1CC(C)C	-4.02
Cn1c(CCN2CCCCC2)nc2cc(NC(=O)COc3ccccc3)ccc21	-78
CCOc1ccccc1N1CCN(C(=O)c2c(-c3ccccc3Cl)noc2C)CC1	2.42
CC(=NCCCn1ccnc1)c1c(O)n(C)c(=O)n(C)c1=O	-9.42
O=C(NCc1cccnc1)c1ccc(COc2ccccc2Cl)cc1	4.47
Oc1ccccc1/C=N/c1c(-c2ccco2)nc2ccccn12	-4.17
CN(C)CCOc1cc(Cl)cc(Cl)c1	7.27
CN(C)c1ccc(-c2nnc(SCC3CCCO3)n2C)cc1 (centres unmarked)	5.24
COCCCNC(=O)c1ccc2c(c1)nc(C)n2-c1cccc(C)c1	6.05
COc1cccc(NC(=O)CSc2nnc(-c3ccoc3C)n2C)c1	4.35
O=C1COc2ccc3ccccc3c2CN1	6.37
Cc1nc2ccccc2cc1C(=O)N/N=C/c1cccs1	-6.93
CCc1nc(Nc2ccccc2F)c2oc3ccccc3c2n1.Cl	6.04
Cc1nn(C)c(C)c1C(C)NC(=O)c1ccc(OC2CCN(Cc3ccccn3)CC2)cc1 (centres unmarked)	18
CC(=O)c1sc(NC(=O)C2CC(=O)N(Cc3ccco3)C2)nc1-c1ccccc1 (centres unmarked)	-59.4
COc1ccc(CCNC(=O)NC2CCCCC2)cc1OC	8.03
COc1ccc(CN2CCC(C(=O)c3cccc(Cl)c3)CC2)cc1	-78.7
CCOC(=O)C1=C(C)N(c2ccc(Cl)cc2)C(=O)NC1c1cccc([N+](=O)[O-])c1 (centres unmarked)	-24.8
COC(=O)c1cc(C(=O)c2cccc(Cl)c2Cl)cn1C	-43.4
CC(C)(C)C(=O)Nc1nc2c(s1)CN(Cc1ccccc1)CC2	14.2
COc1cccc(-c2nnc(SCc3ccc(C#N)cc3)n2Cc2ccco2)c1	-70.3
COc1ccc(NC(=O)Cn2nnc(-c3ccccc3NC(=O)c3ccco3)n2)cc1	-12.8
